The target in the first test is SYT2. Kind of test: pooled miR-30 sensor sort-seq; sequence = guide strand. As to conditions: shRNA.
With TTGACATAAGGGTCTGAGGTGC, the sensor-assay potency score (higher = more potent) was -0.653. Same read-out and setting: under TTTGGTCTCATATTTCTTCTTC stands 0.677. The same measure, in the same setting: to TCTCATTGAATAACTTCTCCTT belongs -0.0548; to TATTTCTTCTTCTTGTCAGGAA, 0.447; to TTGGCCAGCATGTCGGACCAGT, -0.931. For the sequence TTTGGCAAACATGTCCTCCTGA, the sensor-assay potency score (higher = more potent) was 0.92.

In turn, TATCTCATTGAATAACTTCTCC had a sensor-assay potency score (higher = more potent) of -0.214.

With TTGAATAACTTCTCCTTCAGTT, the sensor-assay potency score (higher = more potent) came out at 0.105. The same measure, in the same setting: under TTCTGAATCTGCTCGAAGGGGA stands 0.015; under TACCTGGACTTTCTGAATCTGC, -0.968.

In turn, TTTATCTCATTGAATAACTTCT came in with a sensor-assay potency score (higher = more potent) of -0.172.

In the next test the target is SYTL1. The description is as above. The following applies: shRNA.
In turn, TTCACCGCCGTCTTGCGCTTGC yielded a sensor-assay potency score (higher = more potent) of -0.681.

With TTCTCTTTCACAGCAGCCTCAG, the sensor-assay potency score (higher = more potent) was -1.16.

The sequence TTGTACGTAAGTGTCCAGGGAT yielded a sensor-assay potency score (higher = more potent) of 0.203. Regarding TTCCTGCGCATAGACGCTCGGA, the sensor-assay potency score (higher = more potent) was -0.515. In turn, TTGAACACAGGGCTGAGGCTGC returned a sensor-assay potency score (higher = more potent) of 0.21. In the case of TTATCCGGGAGGAGGTAGCTTT, the sensor-assay potency score (higher = more potent) was -1.36. TAGACGCTCGGACAAGGTCAGA returned a sensor-assay potency score (higher = more potent) of -1.39. In turn, TGAGGTCCAACAGTCCTTCAGT had a sensor-assay potency score (higher = more potent) of -0.459. TTGACGTAGGGGTCCGAGCGGC gave a sensor-assay potency score (higher = more potent) of -0.281. Consider TCGCACAACCCTTGTACGCTGG, for which the sensor-assay potency score (higher = more potent) was -0.836. As to TTCTTCACCGCCGTCTTGCGCT, the sensor-assay potency score (higher = more potent) was -1.02. Regarding TTTCACAGCAGCCTCAGCCTCC, the sensor-assay potency score (higher = more potent) is -0.778.

The target in a further test is SYTL4. The description is as above. The following applies: shRNA.
Regarding TTTCATGTACCACATCTTCTGG, the sensor-assay potency score (higher = more potent) was -0.423. Regarding TTCAACTCTATTTCCTTGGCGC, the sensor-assay potency score (higher = more potent) is 0.409. The same measure, in the same setting: under TAGTGGATTAACAGTGTCCCGC stands -0.966; under TCATGTACCACATCTTCTGGGC, 0.653; under TTCTTTAGTCGCCTAATCCTTT, -1.13. Same read-out and setting: under TAATCCTTTTCTCATCTGCTTT stands -1.12. Take AACACTGAGAATCAAATCCTTT: the sensor-assay potency score (higher = more potent) was -1.16.

Turning to TTTCTTCAACTCTATTTCCTTG, the sensor-assay potency score (higher = more potent) is -0.969. For TTAGTGTACTCTGAAGGCCTGA, the sensor-assay potency score (higher = more potent) was -0.464. The same measure, in the same setting: under TTCATGTACCACATCTTCTGGG stands 0.0201. Sequence TTTGGGAGCAGACATCTTCTTC registered a sensor-assay potency score (higher = more potent) of -0.722. The sequence TTATCCAGAGAGTCTCTCCTGG had a sensor-assay potency score (higher = more potent) of -0.0866.

The target of another test is TAAR8. The test is described as above. As to conditions: shRNA.
In the case of TAATGGTTGATGAACTAGCCTT, the sensor-assay potency score (higher = more potent) is -0.64. In turn, AAATCTATCAACACCCAGCCTT returned a sensor-assay potency score (higher = more potent) of -0.587.

For TATAAGAAAAATCTTACTGTAA, the sensor-assay potency score (higher = more potent) was -0.203. Sequence TTTAGCTATAAGAAAAATCTTA showed a sensor-assay potency score (higher = more potent) of -0.583. Take TTAGCTATAAGAAAAATCTTAC: the sensor-assay potency score (higher = more potent) is -0.74.
Also: reference of the scale not given here.
